This note sets out measurements from PubChem BioAssay (NCATS).

Experiment [1] has as its target Lysosomal acid glucosylceramidase (Homo sapiens) (UniProt P04062). Nature of the experiment: Glucocerebrosidase-p2 (AID 348; in the data active means potency below about 10 µM; further: potency means the concentration at half of the fitted maximal effect). Particulars: purified GBA, blue fluorogenic substrate, 40 min. In a few lines: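 Compounds titrated from 0.6 nM upwards against 0.2 nM enzyme in pH 5.9 citric acid/KH2PO4, taurocholate, tween-20; blue fluorogenic substrate 80 uM, 40 min room temperature, stopped and read Ex 365/Em 440 for AC50.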

The nature of experiment [2]: AP1 Signaling Pathway (AID 357; active means well fitted curve in either direction with a large enough effect, not every such curve was filed as active;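 further: ME-180 reporter cells stimulated with EGF at its EC50 level; on the % scale 0 is the no-effect control and ±100 the full control effect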). Conditions: ME-180 AP-1-bla reporter, EGF-induced, beta-lactamase ratio, 5 h; at 7.69 µM (top of the series) unless noted. The procedure, abridged: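 Modulation of EGF-driven AP-1 transcription was assessed with a beta-lactamase reporter in ME-180 cells. Compound and EC50 EGF were co-incubated 5 hours at 37 °C before 2.5-hour CCF4 loading at room temperature and dual-emission reading.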

The target of experiment [3] is Cytochrome P450 1A2 (Homo sapiens) (UniProt P05177). Put plainly: p450-cyp1a2 (AID 410; calls by dose curve; further: potency means the concentration at half of the fitted maximal effect). The procedure, abridged: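 Human CYP1A2 (20nM) demethylated Luciferin-ME at its Km (100uM) in 100mM KPO4. After 10 min compound preincubation, NADPH regeneration ran the reaction 60 min at room temperature. Luciferin was read by luminescence, normalized to 57 uM furafylline.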

Experiment [4] can be described thus: NFAT Signaling Pathway (AID 444; active means well fitted curve in either direction with a large enough effect, not every such curve was filed as active;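 further: carbachol stimulus at about its EC50 of 1 µM final; on the % scale 0 is the no-effect control and ±100 the full control effect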). Conditions: Jurkat NFAT-bla M1, carbachol, beta-lactamase ratio, 5 h; at 7.69 µM (top of the series) unless noted. The procedure, abridged: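 Jurkat cells with NFAT-driven β-lactamase reporter and co-expressed M1 receptor, stimulated with carbachol (final 1 uM, ~EC50), compound titration, 5 h at 37 °C. CCF4 loaded 1 h at RT; 460/530 nm ratio gave %activity and AC50.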

Experiment [5] in a line: Stat Signaling Pathway (AID 446; active means well fitted curve in either direction with a large enough effect, not every such curve was filed as active;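 further: ME-180 cervical cancer cells given 40 pM IL-6 alongside compound; SIE-controlled beta-lactamase reporter measured as 460/530 nm FRET emission ratio; on the % scale 0 is the no-effect control and ±100 the full control effect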). Particulars: ME-180 SIE beta-lactamase reporter, IL-6 stimulated, 5 h; at 7.69 µM (top of the series) unless noted. In a few lines: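 Screening format detects activators and inhibitors alike: ME-180 SIE-bla cells stimulated at 40 pM IL-6 for 5 hrs with compound, then dual-emission beta-lactamase read at 405 nm excitation.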
Experiment [6] has as its target Glucocorticoid receptor (Homo sapiens) (UniProt P04150). Nature of the experiment: GR-GFP Redistribution (AID 450;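 active means compounds whose dose series gives a full or clear partial fitted curve of increased nuclear translocation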; further: potency means the concentration at half of the fitted maximal effect). Conditions: U2OS GR-GFP nuclear translocation, laser cytometry, 2 h.
Experiment [7] shares this target. Nature of the experiment: GR-EFC Redistribution (AID 451; calls by dose curve; further: potency means the concentration at half of the fitted maximal effect). Particulars: CHO-K1 GR-EFC translocation, beta-gal luminescence, 2 h. The procedure, abridged:
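CHO-K1 cells expressing nuclear EA and GR-ED fragments of b-gal; compounds titrated up to 46 uM final, 2 h at 37 C. GR nuclear translocation read as complemented b-gal luminescence after 1 h RT detection.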

The target of experiment [8] is Mitogen-activated protein kinase 10 (Mus musculus) (UniProt Q61831). Nature of the experiment: JNK3 AlphaScreen Assay (AID 530; active means well fitted curve in either direction with a large enough effect, not every such curve was filed as active;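 further: kinase came from lysate of stimulated human HepG2 cells; signal reports phosphorylation of biotinylated GST-cJun 1-79 at Ser73 with 10 µM ATP; on the % scale 0 is the no-effect control and ±100 the full control effect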). In a few lines:
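qHTS format: compounds tested as titrations against IL-1beta/TNF-alpha-activated HepG2 lysate JNK3 with biotin-GST-cJun substrate and 10 uM ATP at room temperature. Loss of anti-phospho-cJun AlphaScreen signal indicates inhibition.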
In general terms: In Alpha technology, singlet oxygen from a donor bead excites a nearby acceptor bead.

Experiment [9] concerns the target 3',5'-cyclic-AMP phosphodiesterase 4B (Homo sapiens) (UniProt Q07343). Put plainly: qHTS Assay for Inhibitors of PDE-IV (AID 607; active means well fitted activation curve with a large enough effect in the main read-out, with a control signal flat, not every such curve was filed as active; further: % of control where 0% means no effect). The procedure, abridged: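 The readout is membrane depolarisation from a cAMP-sensing CNG channel, detected with a potential dye at ex 535/em 590. Cells were HEK293-derived (endogenous PDE-IV) at 1000 cells/well, titrated up to 22.9 uM final.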
Background: qHTS replaces the single test concentration by a dilution series.

Experiment [10] concerns the target Cytochrome P450 3A4 (Homo sapiens) (UniProt P08684). Put plainly: qHTS Assay for Activators of Cytochrome P450 3A4 (AID 885). Further: nearly all actives have a fitted effect of over 65% in size. Further: potency means the concentration at half of the fitted maximal effect. In a few lines: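 Steps: enzyme/substrate mix dispensed; compound added, 10 min RT; NADPH regeneration solution added, 60 min RT; luciferin detection buffer stops reaction; 20 min later luminescence measured.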
In experiment [11] the target is Dual specificity protein kinase CLK4 (Homo sapiens) (UniProt Q9HAZ1). Nature of the experiment: qHTS Assay for Inhibitors of CDC-like Kinase 4 (ADP-Glo Assay) (AID 1771). Further: on the % scale 0 is the no-effect control and ±100 the full control effect; nearly all actives have a fitted effect of over 70% in size. In a few lines: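 Clk4 (25 nM) was incubated 1 hr at room temperature with 100 uM RS repeat peptide and 1 uM ATP in buffer with 2 mM MgCl2, 0.5 mM EGTA, 2.5 mM DTT. ADP formed was quantified by ADP-Glo luminescence.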

The target is the same in experiment [12]. Nature of the experiment: qHTS Assay for Inhibitors of CDC-like Kinase 4 (ADP-FP Assay) (AID 1795).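 Further: recombinant human CLK4 phosphorylating RS repeat peptide at 1 µM ATP; on the % scale 0 is the no-effect control and ±100 the full control effect; nearly all actives have a fitted effect of over 60% in size.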 In a few lines:
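Recombinant Clk4 (6.25 nM) phosphorylated 100 uM RS repeat peptide with 1 uM ATP in 25 mM Tris pH 7.5, 10 mM MgCl2, 0.5 mM EGTA, 2.5 mM DTT, 0.01% Triton X-100 for 1 h. ADP was detected by Transcreener ADP2 competitive fluorescence polarization after 30 min at room temperature.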

For experiment [13], the target named is Ubiquitin carboxyl-terminal hydrolase 1 (Homo sapiens) (UniProt O94782). Nature of the experiment: Inhibitors of USP1/UAF1: Pilot qHTS (AID 504865).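 Further: rhodamine fluorescence freed from ubiquitin-rhodamine substrate followed over time; top concentration of the series differs between compounds; on the % scale 0 is the no-effect control and ±100 the full control effect; nearly all actives have a fitted effect of over 35% in size.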 The procedure, abridged:
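USP1/UAF1 complex at 1 nM preincubated 15 min at room temperature with compound, then Ub-Rho substrate added at 150 nM final. Fluorescence (480/540 nm) read kinetically in 50 mM HEPES pH 7.8, 0.5 mM EDTA, 1 mM TCEP, 0.1 mg/ml BSA, 0.01% Tween-20.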

Experiment [14] can be described thus: Primary qHTS for small molecule stabilizers of the endoplasmic reticulum resident proteome: Secreted ER Calcium Modulated Protein (SERCaMP) assay (AID 1508630). Further: on the % scale 0 is the no-effect control and ±100 the full control effect. In a few lines: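 GLuc-SERCaMP-expressing SH-SY5Y cells, pretreated 16 h with compound, are challenged with thapsigargin to empty ER calcium stores; after 4 h, coelenterazine is added directly to the medium and luminescence is imaged.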

For experiment [15], the target named is Cytochrome P450 3A4 (Homo sapiens) (UniProt P08684). Put plainly: qHTS Assay for Inhibitors and Substrates of Cytochrome P450 3A4 (AID 884). Further: nearly all actives have a fitted effect of over 50% in size. Further: potency means the concentration at half of the fitted maximal effect. The procedure, abridged: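 20 nM human CYP3A4 with 25 uM Luciferin-PPXE (at KM) in 200 mM KPO4, preincubated 10 min with compound; NADPH regeneration started a 60 min RT reaction. Luciferin detected by luminescence, normalized to 57 uM ketoconazole as full inhibition.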

The target of experiment [16] is Dual specificity protein kinase CLK4 (Homo sapiens) (UniProt Q9HAZ1). Nature of the experiment: qHTS Assay for Inhibitors of CDC-like Kinase 4 (Kinase-Glo Assay) (AID 1770). Further: nearly all actives have a fitted effect of over 65% in size. Further: potency means the concentration at half of the fitted maximal effect. The procedure, abridged: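 25 nM Clk4 with 100 uM RS repeat peptide and 1 uM ATP (final) in Tris pH7.5, 10 mM MgCl2, 4.5 h at room temperature. Remaining ATP measured by Kinase-Glo luciferase luminescence.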

Experiment [17] deals with Cytochrome P450 2C9 (Homo sapiens) (UniProt P11712). Nature of the experiment: qHTS Assay for Inhibitors and Substrates of Cytochrome P450 2C9 (AID 883). Further: on the % scale 0 is the no-effect control and ±100 the full control effect; nearly all actives have a fitted effect of over 60% in size. In a few lines:
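Signal: luciferase luminescence reporting luciferin produced by CYP2C9. Conditions: 10nM enzyme, Luciferin-H 100uM at KM, 25mM KPO4, 37C, 60 min NADPH-driven reaction. Reference: 57uM sulphaphenazole as 100% inhibition.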

The nature of experiment [18]: qHTS Assay for Identification of Small Molecule Agonists for Hypoxia Response Element Signaling Pathway (AID 914; active means well fitted activation curve with a large enough effect in the signal ratio, with a control signal flat, not every such curve was filed as active; the % refers to the signal ratio; further: potency means the concentration at half of the fitted maximal effect; on activation: % of control where 0% means no effect). Particulars: ME-180 (cervical carcinoma) HRE-bla reporter, beta-lactamase ratio, CoCl2, 17 h; activation: hits give high values. The procedure, abridged: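 AC50 values come from titration-series %Activity, taken as the 460/530nm ratio of CCF4 fluorescence (excitation 405nm). CellSensor HRE-bla ME-180 cells were treated 17 hours at 37 C with compound plus an EC50 level of CoCl2.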

Values without a mark were called inactive. Inconclusive results are not listed. Activity calls are given as the source filed them. Unless noted, the call rests on the fitted dose curve; in most records, active means well fitted curve in the direction sought with a large enough effect; inconclusive means small, poorly fitted or top-dose-only effect, or another doubt; inactive means no such curve, though single readings can be large; an effect the other way counts as inactive or inconclusive.

Sequence of Cytochrome P450 1A2 (Homo sapiens) (P05177 whole entry, looked up): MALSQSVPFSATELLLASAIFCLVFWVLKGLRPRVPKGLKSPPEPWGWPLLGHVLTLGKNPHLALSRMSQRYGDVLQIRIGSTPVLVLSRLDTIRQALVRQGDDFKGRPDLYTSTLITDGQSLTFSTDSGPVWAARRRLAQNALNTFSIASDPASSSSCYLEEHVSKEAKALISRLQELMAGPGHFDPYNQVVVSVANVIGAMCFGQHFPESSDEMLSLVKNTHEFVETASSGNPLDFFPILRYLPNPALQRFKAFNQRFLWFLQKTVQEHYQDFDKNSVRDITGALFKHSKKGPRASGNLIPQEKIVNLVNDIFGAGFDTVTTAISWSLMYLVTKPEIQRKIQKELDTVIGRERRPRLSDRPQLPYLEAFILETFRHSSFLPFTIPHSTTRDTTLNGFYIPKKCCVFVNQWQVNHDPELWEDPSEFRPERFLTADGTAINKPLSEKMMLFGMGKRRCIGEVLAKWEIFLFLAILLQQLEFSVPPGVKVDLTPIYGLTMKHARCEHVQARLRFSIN
Sequence of Glucocorticoid receptor (Homo sapiens) (P04150 whole entry, looked up): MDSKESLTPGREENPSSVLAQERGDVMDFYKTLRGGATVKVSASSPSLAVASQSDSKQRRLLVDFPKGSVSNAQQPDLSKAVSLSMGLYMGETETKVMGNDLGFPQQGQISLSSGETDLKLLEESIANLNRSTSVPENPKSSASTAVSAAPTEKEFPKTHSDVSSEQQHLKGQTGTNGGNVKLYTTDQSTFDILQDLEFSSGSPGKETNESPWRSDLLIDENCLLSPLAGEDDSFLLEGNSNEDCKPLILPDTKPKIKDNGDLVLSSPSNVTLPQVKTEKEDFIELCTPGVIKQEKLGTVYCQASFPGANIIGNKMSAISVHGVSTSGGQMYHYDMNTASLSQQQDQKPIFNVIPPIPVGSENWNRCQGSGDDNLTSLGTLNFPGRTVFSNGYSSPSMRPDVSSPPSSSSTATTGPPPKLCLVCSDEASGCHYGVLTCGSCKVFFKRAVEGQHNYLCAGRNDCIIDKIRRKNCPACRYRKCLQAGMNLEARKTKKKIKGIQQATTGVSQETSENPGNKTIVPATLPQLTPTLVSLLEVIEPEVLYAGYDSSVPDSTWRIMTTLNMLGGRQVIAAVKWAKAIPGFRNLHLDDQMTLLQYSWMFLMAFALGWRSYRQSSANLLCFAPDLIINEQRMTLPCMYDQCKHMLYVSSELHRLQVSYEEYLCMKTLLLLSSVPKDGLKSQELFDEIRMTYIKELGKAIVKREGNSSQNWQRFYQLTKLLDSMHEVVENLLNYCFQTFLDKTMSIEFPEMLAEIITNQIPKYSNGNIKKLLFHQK
Sequence of Ubiquitin carboxyl-terminal hydrolase 1 (Homo sapiens) (O94782 whole entry, looked up): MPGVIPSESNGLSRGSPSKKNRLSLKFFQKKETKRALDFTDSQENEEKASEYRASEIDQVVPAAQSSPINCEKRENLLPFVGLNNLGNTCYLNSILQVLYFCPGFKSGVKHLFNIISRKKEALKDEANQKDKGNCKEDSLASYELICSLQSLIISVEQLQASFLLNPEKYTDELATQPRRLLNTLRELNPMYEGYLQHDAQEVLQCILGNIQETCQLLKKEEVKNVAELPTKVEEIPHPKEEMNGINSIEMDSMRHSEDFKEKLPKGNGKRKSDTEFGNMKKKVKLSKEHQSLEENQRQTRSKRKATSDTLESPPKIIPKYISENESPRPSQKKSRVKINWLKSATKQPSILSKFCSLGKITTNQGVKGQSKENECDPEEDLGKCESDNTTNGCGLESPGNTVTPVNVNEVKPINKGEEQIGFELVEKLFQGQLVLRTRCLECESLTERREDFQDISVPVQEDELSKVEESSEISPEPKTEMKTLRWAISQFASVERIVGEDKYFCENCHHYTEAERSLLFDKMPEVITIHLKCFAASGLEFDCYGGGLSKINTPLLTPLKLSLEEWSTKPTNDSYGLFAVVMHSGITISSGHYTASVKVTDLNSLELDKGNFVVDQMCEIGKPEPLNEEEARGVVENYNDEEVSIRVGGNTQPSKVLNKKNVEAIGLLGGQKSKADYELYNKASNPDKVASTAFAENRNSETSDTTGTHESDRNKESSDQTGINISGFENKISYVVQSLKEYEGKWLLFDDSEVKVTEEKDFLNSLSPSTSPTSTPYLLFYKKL
Sequence of Dual specificity protein kinase CLK4 (Homo sapiens) (Q9HAZ1 whole entry, looked up): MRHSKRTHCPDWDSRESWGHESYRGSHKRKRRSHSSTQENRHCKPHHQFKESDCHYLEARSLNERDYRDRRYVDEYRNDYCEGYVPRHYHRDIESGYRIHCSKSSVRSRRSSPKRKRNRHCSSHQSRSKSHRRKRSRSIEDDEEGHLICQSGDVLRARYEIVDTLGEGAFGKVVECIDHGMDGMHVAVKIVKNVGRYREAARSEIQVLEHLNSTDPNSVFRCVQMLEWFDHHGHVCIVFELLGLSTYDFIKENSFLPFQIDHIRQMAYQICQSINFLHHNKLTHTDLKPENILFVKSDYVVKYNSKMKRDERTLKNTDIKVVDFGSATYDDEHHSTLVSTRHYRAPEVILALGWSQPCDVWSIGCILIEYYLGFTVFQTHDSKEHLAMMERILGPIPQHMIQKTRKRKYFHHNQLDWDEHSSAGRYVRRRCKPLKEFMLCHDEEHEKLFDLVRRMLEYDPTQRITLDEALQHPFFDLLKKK
Sequence of Cytochrome P450 3A4 (Homo sapiens) (P08684 whole entry, looked up): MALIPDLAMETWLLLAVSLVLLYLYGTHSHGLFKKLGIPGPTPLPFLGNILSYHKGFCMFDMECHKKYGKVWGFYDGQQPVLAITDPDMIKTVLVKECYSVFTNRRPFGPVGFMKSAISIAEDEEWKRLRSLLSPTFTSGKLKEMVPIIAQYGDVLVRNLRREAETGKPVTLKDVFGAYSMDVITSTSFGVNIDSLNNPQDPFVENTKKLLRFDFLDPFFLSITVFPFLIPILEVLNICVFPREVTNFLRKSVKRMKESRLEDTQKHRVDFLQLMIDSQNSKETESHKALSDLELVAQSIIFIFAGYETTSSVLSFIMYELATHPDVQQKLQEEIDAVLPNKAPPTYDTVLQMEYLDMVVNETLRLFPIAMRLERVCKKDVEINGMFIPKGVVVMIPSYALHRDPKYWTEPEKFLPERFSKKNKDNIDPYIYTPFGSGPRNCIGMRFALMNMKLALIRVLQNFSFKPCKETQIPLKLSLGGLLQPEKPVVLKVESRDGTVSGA
Sequence of Lysosomal acid glucosylceramidase (Homo sapiens) (P04062 whole entry, looked up): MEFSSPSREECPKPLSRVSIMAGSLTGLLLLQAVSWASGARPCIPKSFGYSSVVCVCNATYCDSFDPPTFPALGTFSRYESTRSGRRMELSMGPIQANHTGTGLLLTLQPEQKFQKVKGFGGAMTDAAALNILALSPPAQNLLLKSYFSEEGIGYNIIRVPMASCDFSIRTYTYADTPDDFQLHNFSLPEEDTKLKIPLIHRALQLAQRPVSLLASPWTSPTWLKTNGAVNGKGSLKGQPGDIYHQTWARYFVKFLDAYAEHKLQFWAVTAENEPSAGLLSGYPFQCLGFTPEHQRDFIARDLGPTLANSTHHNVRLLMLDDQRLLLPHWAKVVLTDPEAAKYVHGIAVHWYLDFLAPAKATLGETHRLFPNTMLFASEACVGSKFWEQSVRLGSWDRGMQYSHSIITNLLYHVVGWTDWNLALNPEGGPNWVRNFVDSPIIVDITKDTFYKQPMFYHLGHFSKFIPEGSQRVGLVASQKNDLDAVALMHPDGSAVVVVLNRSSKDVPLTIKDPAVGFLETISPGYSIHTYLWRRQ
Sequence of 3',5'-cyclic-AMP phosphodiesterase 4B (Homo sapiens) (Q07343 whole entry, looked up): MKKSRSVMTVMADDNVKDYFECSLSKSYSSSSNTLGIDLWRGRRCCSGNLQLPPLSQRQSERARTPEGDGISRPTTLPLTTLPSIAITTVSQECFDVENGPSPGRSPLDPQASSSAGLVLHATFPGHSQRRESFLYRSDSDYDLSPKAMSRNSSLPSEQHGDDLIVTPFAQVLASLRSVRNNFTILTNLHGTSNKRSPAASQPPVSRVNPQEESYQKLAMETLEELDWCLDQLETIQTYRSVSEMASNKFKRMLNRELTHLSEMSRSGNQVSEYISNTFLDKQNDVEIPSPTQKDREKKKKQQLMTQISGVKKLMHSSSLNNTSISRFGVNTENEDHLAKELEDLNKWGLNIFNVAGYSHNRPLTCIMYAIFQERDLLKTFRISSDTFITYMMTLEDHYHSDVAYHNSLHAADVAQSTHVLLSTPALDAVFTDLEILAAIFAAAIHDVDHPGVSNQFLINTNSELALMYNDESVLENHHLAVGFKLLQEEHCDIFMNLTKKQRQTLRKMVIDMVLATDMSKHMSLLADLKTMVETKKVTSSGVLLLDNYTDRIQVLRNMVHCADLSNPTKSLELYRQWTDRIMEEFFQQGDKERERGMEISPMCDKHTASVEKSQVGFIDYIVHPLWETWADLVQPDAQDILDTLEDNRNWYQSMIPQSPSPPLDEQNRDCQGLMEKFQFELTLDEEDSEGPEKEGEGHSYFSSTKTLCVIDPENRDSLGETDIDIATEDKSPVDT
Sequence of Cytochrome P450 2C9 (Homo sapiens) (P11712 whole entry, looked up): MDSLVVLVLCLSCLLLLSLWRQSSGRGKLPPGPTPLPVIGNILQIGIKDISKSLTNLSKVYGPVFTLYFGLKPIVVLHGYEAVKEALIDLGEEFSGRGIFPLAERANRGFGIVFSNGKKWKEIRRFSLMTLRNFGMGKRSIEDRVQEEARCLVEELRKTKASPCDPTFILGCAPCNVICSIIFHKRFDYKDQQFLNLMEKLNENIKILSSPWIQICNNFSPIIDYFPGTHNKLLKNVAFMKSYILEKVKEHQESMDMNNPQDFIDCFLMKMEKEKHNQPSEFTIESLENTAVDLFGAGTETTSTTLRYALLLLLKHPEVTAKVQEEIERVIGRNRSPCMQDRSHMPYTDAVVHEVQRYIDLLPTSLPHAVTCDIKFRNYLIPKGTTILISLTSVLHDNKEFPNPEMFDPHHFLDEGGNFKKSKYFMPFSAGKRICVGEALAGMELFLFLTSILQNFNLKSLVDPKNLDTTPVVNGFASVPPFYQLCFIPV

`Cc1cnc(CNc2nc(-c3ccccc3C)nc3ccccc23)cn1`: the Potency in experiment [1] is more than 11.4 µM; in experiment [3], 3.16 µM (active); in experiment [6], more than 46 µM; in experiment [7], more than 46 µM. Further, the results for the activity change, negative = inhibition in experiment [2] and in [4] were -8.73% and -6.95%, respectively. The activity, negative = inhibition in experiment [5] was -5.75%. For the same compound, the Potency result in experiment [8], in experiment [9], in [10], in experiment [11], in experiment [12] and in experiment [13] was “inactive” each time. Besides, in experiment [14], the result was inactive.

On to `Cc1noc(C)c1-c1nc(Nc2ccccc2)c2ccccc2n1`, for which the activity change, negative = inhibition in experiment [2] is -13.6%; in experiment [4], -11.8%. Also, the Potency is 0.251 µM (active) in [3], more than 46 µM in experiment [6], more than 46 µM in experiment [7] and 6.31 µM (active) in [15]. Further, the activity, negative = inhibition in [5] was -8.68%. Further, the Potency result in experiment [8], in experiment [16], in [12] and in [13] was “inactive” each time. Also, the outcome in [14] was inactive.

Turning to `Cc1cnc(CNc2ccnc(-c3cccnc3)n2)cn1`, the Potency in experiment [1] is more than 11.4 µM; in experiment [3], 7.94 µM (active); in experiment [7], more than 46 µM; in experiment [15], 5.01 µM (active); in experiment [16], 15.8 µM (active). Besides, the activity change, negative = inhibition is 16.6% in experiment [2] and 21.5% [at 2.29 µM] in experiment [17]. Moreover, in [5], the activity, negative = inhibition is 13.3%. Further, the Potency entry in [8], in experiment [9], in experiment [10] and in [13] was “inactive” in each case. For the same compound, the outcome in experiment [14] was inactive.

As to `COc1cccc(-c2cc(NCc3cccnc3)ncn2)c1`, the Potency was more than 11.4 µM in experiment [1]; 0.631 µM (active) in [3]; more than 46 µM in experiment [6]; more than 46 µM in experiment [7]; 3.98 µM (active) in [15]; 14.1 µM (active) in experiment [16]. The activity change, negative = inhibition in experiment [2] was 12.8%; in experiment [4], 0.0139%. Moreover, the activity, negative = inhibition in [5] was -7.08%. Further, the Potency entry in experiment [8], in [9] and in experiment [13] was “inactive” each time. Also, the result in experiment [14] was inactive.

As to `Cn1c(=O)c(-c2cccc(F)c2)nc2cncnc21`, the values for the Potency in [1] and in experiment [7] were more than 11.4 µM and more than 46 µM, respectively. The figures for the activity change, negative = inhibition in experiment [2] and in [4] were -15.2% and 8.36%, respectively. In experiment [5], the activity, negative = inhibition is -5.84%. Besides, the Potency entry in [8], in experiment [9], in experiment [16], in [12] and in [13] was “inactive” in each case. For the same compound, the activation in [18] was -8.58%. In experiment [14], the outcome was inactive.

Turning to `Cc1cnc(CNc2nc(-c3ccoc3)nc3ccccc23)cn1`, the Potency in [1] was more than 11.4 µM; in experiment [3], 2 µM (active); in [6], more than 46 µM; in experiment [7], more than 46 µM. Further, the activity change, negative = inhibition in [2] was -13.5%. Besides, the activity, negative = inhibition in experiment [5] is 9.84%. For the same compound, the Potency entry in experiment [8], in experiment [9], in experiment [10], in experiment [16] and in [13] was “inactive” in each case. The activation in [18] is -5.75%. For the same compound, in experiment [14], the result was inactive.

For `CN1CCN(c2ncc3nc(-c4ccc(Cl)cc4)c(=O)n(C)c3n2)CC1`, the Potency in experiment [1] is more than 11.4 µM; in experiment [6], more than 9.22 µM; in experiment [7], more than 46 µM; in [10], 12.6 µM (active); in experiment [18] it was 3.16 µM (active). Further, the Potency entry in experiment [8], in [9], in [15], in experiment [16], in [12] and in [13] was “inactive” each time. Besides, in experiment [14], the outcome was inactive.
